# Data reported in paper PMC11062922 (Nature Chemical Biology, 2023).
# How the values were obtained:
# [1] = test system: CDK6; parameters: species or system human, MV4-11 + K-562 + COLO205 + SK-N-BE2 + OVCAR-8; conditions: read-out: apparent Kd; compound concentrations: 100 nM and 1000 nM (sheet 'Samples'), CATDS: 0.50989905801732505; n = 1
# [2] = test system: PIM2; parameters: species or system human, MV4-11 + K-562 + COLO205 + SK-N-BE2 + OVCAR-8; conditions: read-out: apparent Kd; compound concentrations: 100 nM and 1000 nM (sheet 'Samples'), CATDS: 0.49047797816886901; n = 1
# [3] = test system: CDK7; parameters: species or system human, MV4-11 + K-562 + COLO205 + SK-N-BE2 + OVCAR-8; conditions: read-out: apparent Kd; compound concentrations: 100 nM and 1000 nM (sheet 'Samples'), CATDS: 4.9338137384748702E-2; n = 1
# [4] = test system: ERCC2; parameters: species or system human, MV4-11 + K-562 + COLO205 + SK-N-BE2 + OVCAR-8; conditions: read-out: apparent Kd; compound concentrations: 100 nM and 1000 nM (sheet 'Samples'), CATDS: 5.1368063894958502E-2; n = 1
# [5] = test system: FER; parameters: species or system human, MV4-11 + K-562 + COLO205 + SK-N-BE2 + OVCAR-8; conditions: read-out: apparent Kd; compound concentrations: 100 nM and 1000 nM (sheet 'Samples'), CATDS: 5.6215291988472402E-2; n = 1
# [6] = test system: GAK; parameters: species or system human, MV4-11 + K-562 + COLO205 + SK-N-BE2 + OVCAR-8; conditions: read-out: apparent Kd; compound concentrations: 100 nM and 1000 nM (sheet 'Samples'), CATDS: 4.9289180471638903E-2; n = 1
# [7] = test system: MAPK10; parameters: species or system human, MV4-11 + K-562 + COLO205 + SK-N-BE2 + OVCAR-8; conditions: read-out: apparent Kd; compound concentrations: 100 nM and 1000 nM (sheet 'Samples'), CATDS: 5.8204150926545503E-2; n = 1
# [8] = test system: MAPK14; parameters: species or system human, MV4-11 + K-562 + COLO205 + SK-N-BE2 + OVCAR-8; conditions: read-out: apparent Kd; compound concentrations: 100 nM and 1000 nM (sheet 'Samples'), CATDS: 6.3546758887955801E-2; n = 1
# [9] = test system: MAPK9; parameters: species or system human, MV4-11 + K-562 + COLO205 + SK-N-BE2 + OVCAR-8; conditions: read-out: apparent Kd; compound concentrations: 100 nM and 1000 nM (sheet 'Samples'), CATDS: 5.1291573819888199E-2; n = 1
# [10] = test system: MAPKAPK2; parameters: species or system human, MV4-11 + K-562 + COLO205 + SK-N-BE2 + OVCAR-8; conditions: read-out: apparent Kd; compound concentrations: 100 nM and 1000 nM (sheet 'Samples'), CATDS: 6.9359248510779001E-2; n = 1
# [11] = test system: NLK; parameters: species or system human, MV4-11 + K-562 + COLO205 + SK-N-BE2 + OVCAR-8; conditions: read-out: apparent Kd; compound concentrations: 100 nM and 1000 nM (sheet 'Samples'), CATDS: 0.64871625608349803; n = 1
# [12] = test system: PAK4; parameters: species or system human, MV4-11 + K-562 + COLO205 + SK-N-BE2 + OVCAR-8; conditions: read-out: apparent Kd; compound concentrations: 100 nM and 1000 nM (sheet 'Samples'), CATDS: 5.1367607354333399E-2; n = 1
# [13] = test system: PIP4K2C; parameters: species or system human, MV4-11 + K-562 + COLO205 + SK-N-BE2 + OVCAR-8; conditions: read-out: apparent Kd; compound concentrations: 100 nM and 1000 nM (sheet 'Samples'), CATDS: 6.1444231758823603E-2; n = 1
# [14] = test system: PTK2B; parameters: species or system human, MV4-11 + K-562 + COLO205 + SK-N-BE2 + OVCAR-8; conditions: read-out: apparent Kd; compound concentrations: 100 nM and 1000 nM (sheet 'Samples'), CATDS: 5.2093058874082297E-2; n = 1
# [15] = biological target: Q6ZSR9 (human, UniProt Q6ZSR9); parameters: species or system MV4-11 + K-562 + COLO205 + SK-N-BE2 + OVCAR-8; conditions: read-out: apparent Kd; compound concentrations: 100 nM and 1000 nM (sheet 'Samples'), CATDS: 4.2380052385305601E-2; n = 1
# [16] = test system: SIK2; parameters: species or system human, MV4-11 + K-562 + COLO205 + SK-N-BE2 + OVCAR-8; conditions: read-out: apparent Kd; compound concentrations: 100 nM and 1000 nM (sheet 'Samples'), CATDS: 4.6797026760186898E-2; n = 1
# [17] = test system: STK3; parameters: species or system human, MV4-11 + K-562 + COLO205 + SK-N-BE2 + OVCAR-8; conditions: read-out: apparent Kd; compound concentrations: 100 nM and 1000 nM (sheet 'Samples'), CATDS: 4.17809647402431E-2; n = 1
# [18] = test system: STK4; parameters: species or system human, MV4-11 + K-562 + COLO205 + SK-N-BE2 + OVCAR-8; conditions: read-out: apparent Kd; compound concentrations: 100 nM and 1000 nM (sheet 'Samples'), CATDS: 4.6786088352923701E-2; n = 1
# [19] = test system: TNK1; parameters: species or system human, MV4-11 + K-562 + COLO205 + SK-N-BE2 + OVCAR-8; conditions: read-out: apparent Kd; compound concentrations: 100 nM and 1000 nM (sheet 'Samples'), CATDS: 5.4278066670988299E-2; n = 1
# [20] = test system: TNK2; parameters: species or system human, MV4-11 + K-562 + COLO205 + SK-N-BE2 + OVCAR-8; conditions: read-out: apparent Kd; compound concentrations: 100 nM and 1000 nM (sheet 'Samples'), CATDS: 7.0528629271619694E-2; n = 1
# Chain of Q6ZSR9 (Q6ZSR9 whole entry, looked up): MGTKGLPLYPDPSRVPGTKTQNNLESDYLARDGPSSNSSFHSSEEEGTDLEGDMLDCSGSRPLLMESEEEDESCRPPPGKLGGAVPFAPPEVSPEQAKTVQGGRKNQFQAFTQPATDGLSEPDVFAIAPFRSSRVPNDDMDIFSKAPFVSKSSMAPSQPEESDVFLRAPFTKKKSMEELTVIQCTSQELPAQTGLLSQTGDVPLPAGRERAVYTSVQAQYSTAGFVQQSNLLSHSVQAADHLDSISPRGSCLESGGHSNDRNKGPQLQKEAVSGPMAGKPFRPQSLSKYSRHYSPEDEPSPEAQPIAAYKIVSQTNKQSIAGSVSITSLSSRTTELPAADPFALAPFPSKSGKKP
Structure (SMILES),potency estimated from few doses [1],potency estimated from few doses [2],potency estimated from few doses [3],potency estimated from few doses [4],potency estimated from few doses [5],potency estimated from few doses [6],potency estimated from few doses [7],potency estimated from few doses [8],potency estimated from few doses [9],potency estimated from few doses [10],potency estimated from few doses [11],potency estimated from few doses [12],potency estimated from few doses [13],potency estimated from few doses [14],potency estimated from few doses [15],potency estimated from few doses [16],potency estimated from few doses [17],potency estimated from few doses [18],potency estimated from few doses [19],potency estimated from few doses [20]
O=C(Nc1n[nH]c2cc(-c3ccccc3F)ccc12)C1CC1 [SB-733371],1670 nM,1800 nM,,,,,,,,,,,,,,,,,,
Cl.Cn1c(=O)c(Oc2cccc(F)c2)cc2cnc(NC3CCOCC3)nc21 [RO3304774-001],,,1360 nM,1240 nM,1010 nM,1370 nM,939 nM,786 nM,1240 nM,665 nM,17.9 nM,1240 nM,840 nM,1200 nM,2060 nM,1560 nM,2160 nM,1560 nM,1090 nM,645 nM
